Our source for the CRC/CRC0 ratio values is PubChem BioAssay AID743360 (Molecular Libraries Program, Specialized Chemistry Center, …, 2014).

Values without a mark were called inactive. The source made the active and inactive calls.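 Rule for the calls: active = calcium retention capacity relative to untreated control above about 1.1 ratio (limit read from the data); inactive = the rest.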

The assay can be described thus: mitochondrial Ca2+ retention capacity increase – biochemical, dry powder samples, uHTS hits, Calcium Green-5N, dose response (AID 743360). The note with it: isolated mitochondria, Ca retention capacity.
In the case of `CN1CCN(c2ccc(NS(=O)(=O)c3cc(Cl)cc(Cl)c3)cc2)CC1`, the CRC/CRC0 ratio at 12.5 uM (higher = more inhibition) is 1.11 (active). Regarding `COc1ccc(Cl)cc1C(=O)Nc1ccc(CN2CCN(C(=O)OC(C)(C)C)CC2)cc1`, the CRC/CRC0 ratio at 12.5 uM (higher = more inhibition) is 1.33 (active). With `COc1ccc(Cl)c(C(=O)Nc2ccc(CCN3CCN(C(=O)OC(C)(C)C)CC3)cc2)c1` the figure was 1.11 (active). For `COc1ccc(NC(=O)c2cc(-c3ccc(Cl)cc3)on2)cc1Cl`, the CRC/CRC0 ratio at 12.5 uM (higher = more inhibition) is > 1. For `CCCc1cc(C(=O)Nc2ccc(Br)cc2)no1`, the CRC/CRC0 ratio at 12.5 uM (higher = more inhibition) was 1.02. Next, `CN1CCN(c2ccc(Cl)cc2NC(=O)/C=C/c2cccc(F)c2)CC1`: 1.53 (active).

Take `CN1CCN(CCc2ccc(NS(=O)(=O)c3cccc(Cl)c3)cc2)CC1`: the CRC/CRC0 ratio at 12.5 uM (higher = more inhibition) is > 1. Consider `Cc1cc(NC(=O)c2cc(-c3ccc(F)cc3)on2)no1`, for which the CRC/CRC0 ratio at 12.5 uM (higher = more inhibition) was > 1. Next, `COc1ccc(Cl)cc1C(=O)Nc1ccc(N2CCCCC2)cc1`: 1.05.

For `O=C(Nc1cccc(Cl)c1)c1cc(-c2ccccc2)on1`, the CRC/CRC0 ratio at 12.5 uM (higher = more inhibition) was > 1. Next, `CCCc1cc(C(=O)Nc2c(F)cc(F)cc2Br)no1`: 1.13 (active); `COc1ccc(Cl)c(C(=O)Nc2ccc(CCN3CCN(C)CC3)cc2)c1`: > 1. On to `COc1ccc(Cl)cc1C(=O)Nc1ccc(CCN2CCCCC2)cc1`, for which the CRC/CRC0 ratio at 12.5 uM (higher = more inhibition) was 1.51 (active).

`COc1ccc(Cl)cc1C(=O)Nc1ccc(CCN2CCNCC2)cc1`: the CRC/CRC0 ratio at 12.5 uM (higher = more inhibition) is 1.31 (active). As for `COc1ccc(Cl)c(C(=O)Nc2ccc(CCN3CCOCC3)cc2)c1`, the CRC/CRC0 ratio at 12.5 uM (higher = more inhibition) is > 1.

In the case of `O=C(Nc1ccc(Br)cc1)c1cc(C2CC2)on1`, the CRC/CRC0 ratio at 12.5 uM (higher = more inhibition) was 1.06. `CN1CCN(Cc2ccc(NC(=O)c3cccc(OCc4ccccc4)c3)cc2)CC1`: the CRC/CRC0 ratio at 12.5 uM (higher = more inhibition) is 2.26 (active). Take `CN1CCN(CCc2ccc(NC(=O)c3cccc(OCc4ccccc4)c3)cc2)CC1`: the CRC/CRC0 ratio at 12.5 uM (higher = more inhibition) is 2.05 (active). Next, `COc1ccc(Cl)cc1C(=O)Nc1ccc(N(C)C)cc1`: 1.18 (active); `COc1ccc(Cl)cc1C(=O)Nc1ccc(CCN2CCN(C(=O)OC(C)(C)C)CC2)cc1`: 1.37 (active); `O=S(=O)(Nc1ccc(CN2CCCCC2)cc1)c1ccc(F)c(Cl)c1`: 1.07.

With `COc1ccc(Cl)c(C(=O)Nc2ccc(CN3CCN(C)CC3)cc2)c1`, the CRC/CRC0 ratio at 12.5 uM (higher = more inhibition) is > 1. With `O=C(Nc1ccc(Cl)cc1)c1cc(-c2cccc(O)c2)on1` the figure was 3.44 (active). On to `CCN(C(=O)c1cc(Cl)ccc1OC)c1ccccc1`, for which the CRC/CRC0 ratio at 12.5 uM (higher = more inhibition) is > 1. Next, `COc1ccc(Cl)c(C(=O)Nc2ccc(CN3CCOCC3)cc2)c1`: 1.03; `O=C(Nc1cc(Cl)ccc1F)c1cc(-c2cccc(O)c2)on1`: 6.53 (active). In the case of `CN1CCN(c2ccc(NC(=O)c3cccc(OCc4ccccc4)c3)cc2)CC1`, the CRC/CRC0 ratio at 12.5 uM (higher = more inhibition) is 1.52 (active).

As for `COc1ccc(Cl)c(C(=O)Nc2ccc(CN3CCCCC3)cc2)c1`, the CRC/CRC0 ratio at 12.5 uM (higher = more inhibition) was > 1. Next, `COc1ccccc1C(=O)Nc1ccc(CN2CCCCC2)cc1`: 1.05.

Consider `Cc1ccc(Cl)cc1NC(=O)c1cc(-c2cccc(O)c2)on1`, for which the CRC/CRC0 ratio at 12.5 uM (higher = more inhibition) is 9.18 (active). For the molecule `O=S(=O)(Nc1ccc(CCN2CCCCC2)cc1)c1cc(Cl)cc(Cl)c1`, the CRC/CRC0 ratio at 12.5 uM (higher = more inhibition) was 1.17 (active). With `O=C(Nc1ccc(CCN2CCCCC2)cc1)c1cccc(OCc2ccccc2)c1` the figure was 3.04 (active); with `O=C(Nc1cccc(F)c1)c1cc(-c2cccc(O)c2)on1`, 2.24 (active).
